Where a name gives a salt, the structure may show the parent alone.
Columns and labels:
Details in all cases: 10 µM; exposure time 6 h
[1] = system: Danio rerio larvae (5 dpf); experiment: difference in excitability vs DMSO (percentage points); higher = more excitable than DMSO
In short: (§1)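 In 96-well plates, 48 wild-type zebrafish larvae aged 5 dpf per compound received 100 µL egg water with library compound at 10 µM final for 6 h. Three hours into this, a 3-h programme of moving lines and 100 ms, 400Hz tones ran at 28.5 ℃ while plates were photographed every 6 s. Z-LaP Tracker scored the behaviours, and each is given as the compound mean minus the vehicle control mean in percentage points.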

[2] = system: Danio rerio larvae (5 dpf); experiment: difference in startle response vs DMSO (percentage points); higher = stronger startle than DMSO
In short: as §1

[3] = system: Danio rerio larvae (5 dpf); experiment: difference in activity during first hour vs DMSO (percentage points); higher = more activity than DMSO
In short: as §1

[4] = system: Danio rerio larvae (5 dpf); experiment: difference in habituation to acoustic stimuli vs DMSO (percentage points); higher = more habituation than DMSO
In short: as §1

[5] = system: Danio rerio larvae (5 dpf); experiment: difference in combined optomotor response to red, green and blue moving lines vs DMSO (percentage points); higher = stronger optomotor response than DMSO
In short: as §1

Structure (SMILES)	difference in excitability [1]	difference in startle response [2]	difference in activity during first hour [3]	difference in habituation to acoustic stimuli [4]	difference [5]
CC1=Nc2ccc(Cl)cc2S(=O)(=O)N1 [Diazoxide]	-4.99	1.05	4.03	-3.84	5.23
CNCC[C@H](Oc1cccc2ccccc12)c1cccs1 [(S)-Duloxetine (hydrochloride)]	4.76	-1.86	-21	-3.34	-11.3
CC(=O)N[C@H]1[C@H]([C@H](O)[C@H](O)CO)OC(C(=O)O)=C[C@@H]1NC(=N)N [Zanamivir]	1.36	-2.53	-16.7	1.69	-6.11
Cn1c(=O)cc(N2CCC[C@@H](N)C2)n(Cc2ccccc2C#N)c1=O [Alogliptin (benzoate salt)]	9.09	5.66	10.7	-0.862	0.5
CC(=O)[C@H]1CC[C@H]2[C@@H]3CCC4=CC(=O)CC[C@]4(C)[C@H]3CC[C@]12C [Progesterone]	3.92	-7.45	-21.2	-12.3	-17.3
NS(=O)(=O)c1cc(C(=O)O)c(NCc2ccco2)cc1Cl [Furosemide]	6.1	-2.57	12	-0.166	8.19
CN(C)CCOC(C)(c1ccccc1)c1ccccn1 (stereo not given) [Doxylamine (succinate)]	0.347	-2.91	6.73	5.01	9.42
CN1CCCC(n2nc(Cc3ccc(Cl)cc3)c3ccccc3c2=O)CC1 (stereo not given) [Azelastine (hydrochloride)]	19.9	1.87	-5.88	-2.38	3.47
C/C=C1\NC(=O)[C@H]2CSSCC/C=C/[C@H](CC(=O)N[C@H](C(C)C)C(=O)N2)OC(=O)[C@H](C(C)C)NC1=O [Romidepsin]	2.86	-0.00342	21	0.496	8.55
CCCCCCCCc1ccc(CCC(N)(CO)CO)cc1 [Fingolimod]	5.87	-4.94	-2.73	-2	-4.81
O=C(O)CCCN1CCC(O[C@@H](c2ccc(Cl)cc2)c2ccccn2)CC1 [Bepotastine (besylate)]	13.3	3.74	0.00178	0.195	1.29
CC(S)C(=O)NCC(=O)O (stereo not given) [Tiopronin]	1.71	-1.91	3.62	-3.05	3.9
CNCC(O)c1ccc(OC(=O)C(C)(C)C)c(OC(=O)C(C)(C)C)c1 (stereo not given) [Dipivefrin (hydrochloride)]	-3.61	-15.1	46.2	-2.07	2.48
COc1ccc(CC(C)(C)NC[C@H](O)c2cc(O)cc3c2OCC(=O)N3)cc1 [Olodaterol]	10.9	-5.93	11.8	-9.87	3.03
CC(CCc1ccc(O)cc1)NCCc1ccc(O)c(O)c1 (stereo not given) [Dobutamine (hydrochloride)]	10.9	6.81	-2.65	12	13.9
Nc1nc(N)c2nc(-c3ccccc3)c(N)nc2n1 [Triamterene]	-0.938	5.79	11.3	-2.13	6.72
CN(C)CC/C=C1/c2ccccc2COc2ccc(CC(=O)O)cc21 [Olopatadine (hydrochloride)]	2.11	-1.34	-6.94	3.84	2.97
c1ccc2c(CC3=NCCN3)cccc2c1 [Naphazoline (hydrochloride)]	10.4	-5.95	0.867	-2.18	-3.73
CCc1c2c(nc3ccc(OC(=O)N4CCC(N5CCCCC5)CC4)cc13)-c1cc3c(c(=O)n1C2)COC(=O)[C@]3(O)CC [Irinotecan (hydrochloride hydrate)]	13.5	-2.28	0.361	2.44	2.92
COc1ccc([C@@H]2Sc3ccccc3N(CCN(C)C)C(=O)[C@@H]2OC(C)=O)cc1 [Diltiazem (hydrochloride)]	8.73	-1.93	11.2	-8.44	1.27
CCOC(=O)[C@H](CCc1ccccc1)N[C@H]1CCc2ccccc2N(CC(=O)O)C1=O [Benazepril (hydrochloride)]	7.01	3.34	-2.03	-3.43	-7.74
COc1ccc(NC(=O)c2ccc(C(=N)N(C)C)cc2)c(C(=O)Nc2ccc(Cl)cn2)c1 [Betrixaban]	11.6	2.94	2.19	5.98	7.59
CCCCc1oc2ccccc2c1C(=O)c1cc(I)c(OCCN(CC)CC)c(I)c1 [Amiodarone (hydrochloride)]	8.93	-3.14	8.93	-15.9	-11.8
CN1CC(=O)N2[C@H](c3ccc4c(c3)OCO4)c3[nH]c4ccccc4c3C[C@@H]2C1=O [Tadalafil]	3.64	1.33	0.0422	3.67	6.23
NCCCC(O)(P(=O)(O)O)P(=O)(O)O [Alendronate (sodium hydrate)]	-4.92	0.325	-3.96	-4.98	5.9

From the supplement of paper PMC10515830
